# Most compounds without a hit are left out; they make up all but 11% or so of the library.
# AMA1 RON2 block = inhibitors of Plasmodium falciparum AMA1-RON2 interaction. 360,000 compounds, 0.2% hits. AlphaScreen AMA1-biotinylated RON2 peptide binding. Potency, µM (titrated, usually from 58.2 µM), without a hit: at the highest dose activity change, negative = inhibition, hits mostly inhibitors;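 note: 0% = vehicle wells and -100% = peptide control; nearly all actives have a fitted effect of over 45% in size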
#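 AMA1 (3D7) with his tag at 25 nM final met compounds first, then biotinylated RON2 peptide at 25 nM; detection used donor plus acceptor beads, 10 µg/mL apiece, read by AlphaScreen after 30 min at room temperature.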
# Pf growth 48h = inhibits P. falciparum growth in the first generation, 48 h; P. falciparum luciferase growth in erythrocytes, 48 h; Potency, µM (titrated, usually from 28.7 µM), without a hit: at the top dose activity change, negative = inhibition, actives largely listed as inhibitors; 310,000 compounds, 5.9% hits; note: % is set by controls: 0 for no effect and ±100 for the full control effect
#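 Parasite viability was followed by luminescence of a genomically integrated firefly luciferase. Cultures held 0.1% parasitemia at 2% hematocrit (final), incubated under 5% CO2 at 37 C.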
# Pf growth 96h = inhibits malaria parasite growth, 96 h; P. falciparum luciferase reporter growth, 96 h; Potency, µM (titrated, usually from 28.7 µM), without a hit: top-dose activity change, negative = inhibition, most hits filed as inhibitors; 320,000 compounds, 6.9% hits; AID 504834; note: % is set by controls: 0 for no effect and ±100 for the full control effect
#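 Compounds incubated with erythrocytes infected by luciferase-expressing P. falciparum (2% hematocrit, 0.05% parasitemia final) for 96 hours, 37 C in 5% CO2. Growth inhibition scored as decreased luciferase luminescence.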
# Sm TGR block = inhibitors of Schistosoma mansoni thioredoxin glutathione reductase; Q962Y6; purified TGR, DTNB reduction, TNB absorbance 405 nm; Potency, µM (highest dose often 114 µM), for inactives: at the highest dose activity change, negative = inhibition, usual class: inhibitors; 360,000 compounds, 3% hits; note: % is set by controls: 0 for no effect and ±100 for the full control effect; nearly all actives have a fitted effect of over 60% in size
#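 Kinetic colorimetric format: TGR-catalysed, NADPH-driven DTNB reduction monitored via TNB absorbance. Enzyme dispensed at 20 nM; compound exposure 15 min at room temperature before reaction start.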
# NS1 function inh = inhibitors of influenza NS1 protein function; Potency, µM (top dose mostly 46.1 µM), for inactives: at the top dose activity, positive = more growth; 270,000 compounds, 0.4% hits; calls by dose curve; note: actives are rising curves; nearly all actives have a fitted effect of over 50% in size
#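 In this qHTS, NS1 from influenza A is expressed in budding yeast, where it slows growth. Cells are switched from glucose to 2% galactose medium (pH 6.0, -URA), treated with compound, and growth recovery is read at OD600.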
# * hit, by the source's call; ? = inconclusive; . = no result shown; [ ] = dose if it differs, or a comment. Unless noted, calls come from the whole dose curve; as a rule, active = well fitted curve in the direction sought with a large enough effect; inconclusive = small, poorly fitted or top-dose-only effect, or another doubt; inactive = no such curve, though single readings can be large; an effect the other way counts as inactive or inconclusive. Potency is the fitted concentration of half-maximal effect.
SMILES,AMA1 RON2 block,Pf growth 48h,Pf growth 96h,Sm TGR block,NS1 function inh
Cc1cc(F)ccc1S(=O)(=O)NCC(c1ccco1)S(=O)(=O)c1cccs1 (stereo not given),.,.,.,0.1µM*,.
COc1ccccc1NC(=O)c1cc2cc3ccc(OC)c(Cl)c3nc2s1,.,.,.,-8%,.
Cc1cc(Br)cc2c1NC(=O)C2(c1c(C)n(C)n(-c2ccccc2)c1=O)c1c(C)n(C)n(-c2ccccc2)c1=O,-14%,?,-3%,45µM*,-1%
COc1ccc(OC)c(N=c2ssnc2Cl)c1,-3%,22%,1.7µM*,56µM*,-107%
CC(C)[C@@H](C(=O)N1CCCC1)N1C(=O)N2CCc3c([nH]c4ccccc34)[C@@]2(C)C1=O,-3%,?,10µM*,-16%,-9%
Cc1ccc(-c2nc(SCC(=O)NCc3ccco3)c3c(=O)n(C)c(=O)n(C)c3n2)cc1,.,.,.,7%,.
CCN1C(=O)[C@@H]2[C@@H](c3ccc(SC4CCCCC4)c(OC)c3)N3CCCC[C@@]3(C(=O)OC)[C@@H]2C1=O,0%,.,.,.,.
CC1(C(=O)Nc2nc3ccc(S(C)(=O)=O)cc3s2)CC1(Cl)Cl (stereo not given),-9%,.,.,.,.
CCN(C(=O)C1CCN(S(=O)(=O)c2ccc3c(c2)CCCN3C(C)=O)CC1)c1cccc(C)c1,.,.,.,9%,.
CCCC(C)C(=O)Nc1nc(C)c(-c2csc(Nc3cc(Cl)ccc3C)n2)s1 (stereo not given),33%,?,?,8%,19%
CC(Oc1cccc(Cl)c1)C(=O)Nc1cc(S(=O)(=O)N2CCOCC2)ccc1N1CCCCC1 (stereo not given),45%,8.3µM*,?,-7%,.
Cc1ccc(CCNCc2c(C(=O)O)c(C)n(-c3ccccc3)c2C)cc1,-2%,-23%,?,?,6%
Cc1ccc(C2CC(=O)N3CN(c4ccc(Br)cc4)CSC3=C2C#N)o1 (stereo not given),11%,.,4.7µM*,28µM*,?
COC(=O)c1ccc(NC(=O)CSc2nnc3c4ccccc4n(C(C)C)c3n2)cc1,.,.,.,-1%,.
CCc1noc2nc(C)n(CC(=O)O)c(=O)c12,.,.,.,-3%,.
CCOC(=O)C1=CN(Cc2ccco2)S(=O)(=O)NC1c1ccc(Br)cc1F (stereo not given),-1%,.,.,.,.
Oc1ccc(N=Nc2ccc3c(c2)OCCO3)c2cccnc12,2%,1µM*,?,-25%,.
CNS(=O)(=O)c1cccc(C(=O)OCC(=O)c2ccc(S(=O)(=O)N3CCCCC3)cc2)c1,4%,13µM*,?,-19%,.
COc1nc(N=C(N)N)nc2ccc(C)cc12,.,2.6µM*,?,-5%,7%
CN1CCC(N(C)S(=O)(=O)c2ccc(NC(=O)COc3cccc(Cl)c3)cc2)CC1,-13%,9.3µM*,13µM*,5%,.
COC(=O)c1cn(-c2ccccc2)nc1-c1ccccc1,18%,.,-4%,0%,-1%
COC(=O)c1ccccc1NC(=S)NC(=O)c1ccc(C)cc1,25%,27%,16%,11µM*,-16%
O=C(CNc1cccc(S(=O)(=O)N2CCCC2)c1)Nc1ccc(F)c(F)c1,-3%,1.5µM*,1.3µM*,-10%,.
NC(CO)C(=O)NNCc1ccc(O)c(O)c1O (stereo not given),?,-3%,5%,0.32µM*,?
COc1ccc(NC(=O)CN(C)C(=O)c2cn(-c3ccccc3)nc2-c2ccc(F)cc2)cc1,43%,12µM*,?,-10%,.
SMILES,AMA1 RON2 block,Pf growth 48h,Pf growth 96h,Sm TGR block,NS1 function inh
C[C@H]1CCCC(=O)CCC/C=C/c2cc(O)cc(O)c2C(=O)O1,-7%,.,13µM*,0%,-45%
CCOC(=O)c1c(NC(=O)c2nn(C)cc2[N+](=O)[O-])sc(C)c1C,-8%,22%,10%,4%,-1%
CN(C)C(=O)c1ccc(Nc2nc(-c3cccs3)nc3ccccc23)cc1,-6%,10µM*,10µM*,4%,-5%
Cc1ccc2c(C)c(C(=O)N(Cc3ccc(N(C)C)cc3)C3CCS(=O)(=O)C3)oc2c1 (stereo not given),18µM*,?,?,2%,-35%
CC(=O)Nc1cccc(O)c1,18%,54%,32%,3%,.
O=C(Nc1cccc(O)c1)c1ccc2c(c1)C(=O)N(Cc1ccco1)C2=O,-6%,-6%,9.3µM*,-27%,14%
COc1ccc2c(C)cc(N3CCOCC3)nc2c1,6%,55%,94%,-28%,-4%
CCN(CC)S(=O)(=O)c1cccc(C(=O)OCc2cc(=O)n3nc(C)sc3n2)c1,11%,-24%,5.2µM*,-10%,-1%
Cc1ccc(CNS(=O)(=O)c2cc3c(cc2C)NC(=O)CO3)cc1,2%,?,4.1µM*,-16%,-1%
CCn1cc(C(=O)NCc2ccco2)c(=O)c2cc(S(=O)(=O)N3CCc4ccccc4C3)ccc21,-8%,9.3µM*,5.2µM*,14µM*,21%
Cc1cc(C)n(-c2nc(C)nc(NCc3ccccc3)n2)n1,-8%,0%,47%,-1%,-43%
CC(C)NCC(O)COc1cccc2ccccc12 (stereo not given),-1%,10µM*,?,6%,-9%
Cc1ccc(-c2nc3ccc(NS(=O)(=O)c4ccccc4)cc3[nH]2)o1,-7%,.,97%,35µM*,5%
Cc1ccc(NC(=O)CC(=O)Nc2ccc(C)cc2C)c(C)c1,-2%,8%,0%,10%,-6%
Cc1nn(CCCC(=O)NCCc2ccc(Cl)cc2)c(=O)c2nn(-c3ccccc3)c(C)c12,-16%,-13%,13µM*,-4%,-2%
COc1ccccc1N1C(=N)S/C(=C\c2ccc(-c3ccccc3C(=O)O)o2)C1=O,-16%,-6%,1%,20µM*,?
CCOc1ccc(N2C(=O)C(CC(=O)Nc3ccccc3)N(Cc3ccccn3)C2=S)cc1 (stereo not given),22%,?,9.3µM*,2%,.
COC(=O)CC1(C(=O)OC)Oc2ccccc2C(=O)N1c1ccc(F)cc1F (stereo not given),-4%,.,.,.,.
COC(=O)C1=C(c2ccccc2OCc2ccccc2)C[C@@H]2CC[C@H]1N2C(=O)NCc1ccc([N+](=O)[O-])cc1,42%,12µM*,?,-2%,.
CC(=O)c1cccc(S(=O)(=O)Nc2c(C)nn(C)c2C)c1,4%,15%,15%,?,.
O=C(NC1CCCCC1)C1c2ccccc2OCC(=O)N1Cc1ccccn1 (stereo not given),85%,.,.,.,.
COc1sc(SC)cc1/C=N/NC(=O)c1ccncc1,8%,10%,15%,-9%,-3%
